In PMC7862700, “An all-to-all approach to the identification of sequence-specific readers for epigenetic DNA modifications on cytosine”:

Assays:
Assay in all cases: DAPPL (digital affinity profiling via proximity ligation, sequencing); 10 mM Tris-HCl pH 7.5, 50 mM NaCl, 1 mM DTT, 4% glycerol, room temperature, 30 min; GST-TFs on glutathione beads, 16-mer random dsDNA library, 0.1% formaldehyde crosslink after washing; high values mean tight binding
[1] = target: T1, FEV (Homo sapiens, UniProt Q99581 1-238); settings: protein: recombinant; tags: N-terminal GST; dsDNA, one strand shown
T1 sequence: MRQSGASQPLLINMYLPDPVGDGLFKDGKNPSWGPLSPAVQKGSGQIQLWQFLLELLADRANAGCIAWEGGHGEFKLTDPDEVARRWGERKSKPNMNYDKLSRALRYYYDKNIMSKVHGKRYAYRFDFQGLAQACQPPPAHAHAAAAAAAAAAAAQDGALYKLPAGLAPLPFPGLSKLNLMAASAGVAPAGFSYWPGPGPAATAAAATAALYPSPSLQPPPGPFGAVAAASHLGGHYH
How it was run: (§1)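 Binding signal is each hexamer's read frequency for a factor divided by its frequency in the tag-only sample. The factors were GST-fused human transcription factors from yeast, captured on glutathione beads, DNA-barcoded and pooled with that sample. Pools were incubated with 200 nmole of a random double-stranded 16-mer DNA library in Tris/NaCl/DTT/glycerol buffer at room temperature for 30 min, then washed, crosslinked with 0.1% formaldehyde, proximity-ligated with BsaI/T4 ligase (1 h, 37 °C), PCR-amplified and sequenced on an Illumina NextSeq500.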

[2] = target: ETV5 (Homo sapiens, UniProt P41161 1-510); settings: protein: recombinant; tags: N-terminal GST; dsDNA, one strand shown
How it was run: as §1

[3] = target: HSF1 (Homo sapiens, UniProt Q00613 1-529); settings: protein: recombinant; tags: N-terminal GST; chain copies: 3; dsDNA, one strand shown
How it was run: as §1

[4] = target: T2, SPIC (Homo sapiens, UniProt Q8N5J4 1-248); settings: protein: recombinant; tags: N-terminal GST; dsDNA, one strand shown
T2 sequence: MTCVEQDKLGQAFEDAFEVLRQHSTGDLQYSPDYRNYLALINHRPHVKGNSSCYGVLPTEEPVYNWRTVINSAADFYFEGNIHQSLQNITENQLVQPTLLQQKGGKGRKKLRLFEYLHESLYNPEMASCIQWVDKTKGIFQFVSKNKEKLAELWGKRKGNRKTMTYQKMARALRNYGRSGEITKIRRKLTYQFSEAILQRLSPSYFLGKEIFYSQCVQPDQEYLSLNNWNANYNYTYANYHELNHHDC
How it was run: as §1

[5] = target: ELF4 (Homo sapiens, UniProt Q99607 1-663); settings: protein: recombinant; tags: N-terminal GST; dsDNA, one strand shown
How it was run: as §1

[6] = target: T3, ELK4 (Homo sapiens, UniProt P28324-2 1-405); settings: protein: recombinant; tags: N-terminal GST; dsDNA, one strand shown
T3 sequence: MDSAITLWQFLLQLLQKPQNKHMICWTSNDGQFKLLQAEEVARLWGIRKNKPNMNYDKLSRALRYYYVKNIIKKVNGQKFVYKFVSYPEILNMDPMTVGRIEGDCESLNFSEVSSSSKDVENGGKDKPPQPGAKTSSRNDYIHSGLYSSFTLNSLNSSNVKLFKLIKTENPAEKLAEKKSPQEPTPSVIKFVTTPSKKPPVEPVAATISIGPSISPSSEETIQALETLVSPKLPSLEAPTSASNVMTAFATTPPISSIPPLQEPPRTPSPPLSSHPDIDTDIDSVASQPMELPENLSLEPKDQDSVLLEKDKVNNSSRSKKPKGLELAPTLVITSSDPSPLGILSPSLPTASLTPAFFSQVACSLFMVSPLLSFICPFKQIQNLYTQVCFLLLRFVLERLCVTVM
How it was run: as §1

[7] = target: T4, ETV2 (Homo sapiens, UniProt O00321 1-342); settings: protein: recombinant; tags: N-terminal GST; dsDNA, one strand shown
T4 sequence: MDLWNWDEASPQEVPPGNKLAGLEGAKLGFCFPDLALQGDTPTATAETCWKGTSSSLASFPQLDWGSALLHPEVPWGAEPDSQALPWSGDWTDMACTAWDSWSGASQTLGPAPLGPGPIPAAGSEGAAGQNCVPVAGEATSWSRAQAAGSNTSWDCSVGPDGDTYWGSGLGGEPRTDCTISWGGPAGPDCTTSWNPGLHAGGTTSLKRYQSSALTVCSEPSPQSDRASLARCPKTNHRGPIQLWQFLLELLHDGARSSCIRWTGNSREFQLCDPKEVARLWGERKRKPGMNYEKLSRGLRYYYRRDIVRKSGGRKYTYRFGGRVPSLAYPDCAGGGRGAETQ
How it was run: as §1

[8] = target: T5, ELF3 (Homo sapiens, UniProt P78545 1-371); settings: protein: recombinant; tags: N-terminal GST; dsDNA, one strand shown
T5 sequence: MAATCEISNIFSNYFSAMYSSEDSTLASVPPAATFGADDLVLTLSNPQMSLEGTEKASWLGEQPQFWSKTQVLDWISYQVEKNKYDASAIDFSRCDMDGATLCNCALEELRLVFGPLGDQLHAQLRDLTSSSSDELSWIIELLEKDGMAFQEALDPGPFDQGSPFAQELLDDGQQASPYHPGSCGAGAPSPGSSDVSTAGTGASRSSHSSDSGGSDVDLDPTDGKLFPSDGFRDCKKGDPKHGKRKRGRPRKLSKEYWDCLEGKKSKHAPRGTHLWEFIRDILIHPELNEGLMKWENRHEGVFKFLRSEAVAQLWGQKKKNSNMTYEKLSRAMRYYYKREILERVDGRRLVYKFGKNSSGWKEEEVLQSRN
How it was run: as §1

[9] = target: CRX (Homo sapiens, UniProt O43186 1-299); settings: protein: recombinant; tags: N-terminal GST; dsDNA, one strand shown
How it was run: as §1

[10] = target: ETV1 (Homo sapiens, UniProt P50549 1-477); settings: protein: recombinant; tags: N-terminal GST; dsDNA, one strand shown
How it was run: as §1

[11] = target: T6, ERF (Homo sapiens, UniProt P50548 1-548); settings: protein: recombinant; tags: N-terminal GST; dsDNA, one strand shown
T6 sequence: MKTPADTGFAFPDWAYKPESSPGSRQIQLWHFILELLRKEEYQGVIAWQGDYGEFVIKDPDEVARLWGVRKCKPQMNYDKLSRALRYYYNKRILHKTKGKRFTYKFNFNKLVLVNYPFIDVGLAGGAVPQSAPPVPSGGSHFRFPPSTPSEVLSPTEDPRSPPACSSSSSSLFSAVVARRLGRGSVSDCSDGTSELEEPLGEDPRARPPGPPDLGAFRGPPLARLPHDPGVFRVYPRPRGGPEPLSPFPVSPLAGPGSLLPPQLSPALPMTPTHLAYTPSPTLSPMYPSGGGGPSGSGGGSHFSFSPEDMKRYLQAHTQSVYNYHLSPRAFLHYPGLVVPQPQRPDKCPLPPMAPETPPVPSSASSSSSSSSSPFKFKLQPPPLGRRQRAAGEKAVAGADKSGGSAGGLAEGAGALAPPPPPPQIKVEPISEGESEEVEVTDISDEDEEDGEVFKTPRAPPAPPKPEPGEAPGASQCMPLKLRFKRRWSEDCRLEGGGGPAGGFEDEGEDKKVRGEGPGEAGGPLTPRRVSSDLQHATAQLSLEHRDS
How it was run: as §1

[12] = target: T7, ETV3L (Homo sapiens, UniProt Q6ZN32 1-361); settings: protein: recombinant; tags: N-terminal GST; dsDNA, one strand shown
T7 sequence: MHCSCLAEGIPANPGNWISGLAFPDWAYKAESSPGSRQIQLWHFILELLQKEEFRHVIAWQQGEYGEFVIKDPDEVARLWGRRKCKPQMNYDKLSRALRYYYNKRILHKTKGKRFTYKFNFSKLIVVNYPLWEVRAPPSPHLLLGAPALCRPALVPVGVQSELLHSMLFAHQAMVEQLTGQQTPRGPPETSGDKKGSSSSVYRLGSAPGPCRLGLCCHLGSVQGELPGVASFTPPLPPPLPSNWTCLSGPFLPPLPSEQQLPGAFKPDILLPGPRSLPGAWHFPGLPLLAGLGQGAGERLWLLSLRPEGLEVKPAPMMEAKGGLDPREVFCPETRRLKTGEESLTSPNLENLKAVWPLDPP
How it was run: as §1

[13] = target: T8, ETS2 (Homo sapiens, UniProt P15036 1-469); settings: protein: recombinant; tags: N-terminal GST; dsDNA, one strand shown
T8 sequence: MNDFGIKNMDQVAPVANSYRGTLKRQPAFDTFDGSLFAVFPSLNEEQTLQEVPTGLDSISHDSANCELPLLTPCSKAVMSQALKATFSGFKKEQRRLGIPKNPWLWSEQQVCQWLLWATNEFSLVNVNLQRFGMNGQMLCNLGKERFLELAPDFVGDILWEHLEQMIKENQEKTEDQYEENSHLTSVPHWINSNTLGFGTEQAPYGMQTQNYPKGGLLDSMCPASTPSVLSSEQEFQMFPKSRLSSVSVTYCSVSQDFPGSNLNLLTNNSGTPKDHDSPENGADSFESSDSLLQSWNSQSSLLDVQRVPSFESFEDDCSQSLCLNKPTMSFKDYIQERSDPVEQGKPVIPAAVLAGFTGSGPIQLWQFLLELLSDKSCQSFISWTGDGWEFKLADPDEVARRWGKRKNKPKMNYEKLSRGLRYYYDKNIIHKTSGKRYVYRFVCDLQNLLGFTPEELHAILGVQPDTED
How it was run: as §1

[14] = target: T9, SPDEF (Homo sapiens, UniProt O95238 1-335); settings: protein: recombinant; tags: N-terminal GST; dsDNA, one strand shown
T9 sequence: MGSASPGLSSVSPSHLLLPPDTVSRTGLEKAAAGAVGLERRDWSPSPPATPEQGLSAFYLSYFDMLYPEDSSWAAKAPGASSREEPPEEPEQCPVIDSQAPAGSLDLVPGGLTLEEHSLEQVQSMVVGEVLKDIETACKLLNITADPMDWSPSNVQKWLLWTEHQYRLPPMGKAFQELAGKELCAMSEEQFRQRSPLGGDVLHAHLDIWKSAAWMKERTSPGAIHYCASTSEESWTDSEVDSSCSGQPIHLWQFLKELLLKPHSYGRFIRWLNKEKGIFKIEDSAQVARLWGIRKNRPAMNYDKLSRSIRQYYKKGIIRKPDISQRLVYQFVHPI
How it was run: as §1

[15] = target: T10, ETV7 (Homo sapiens, UniProt Q9Y603 1-341); settings: protein: recombinant; tags: N-terminal GST; dsDNA, one strand shown
T10 sequence: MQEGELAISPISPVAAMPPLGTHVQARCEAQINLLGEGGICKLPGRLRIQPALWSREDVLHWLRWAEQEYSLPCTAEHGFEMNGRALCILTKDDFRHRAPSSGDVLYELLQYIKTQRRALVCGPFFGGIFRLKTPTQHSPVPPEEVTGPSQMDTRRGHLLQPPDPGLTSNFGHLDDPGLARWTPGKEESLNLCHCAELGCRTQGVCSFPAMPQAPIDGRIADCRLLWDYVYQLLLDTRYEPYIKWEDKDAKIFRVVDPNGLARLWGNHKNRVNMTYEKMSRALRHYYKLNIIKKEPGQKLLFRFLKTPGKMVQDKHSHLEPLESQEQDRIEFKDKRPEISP
How it was run: as §1

[16] = target: T11, ELF5 (Homo sapiens, UniProt Q9UKW6-2 1-255); settings: protein: recombinant; tags: N-terminal GST; dsDNA, one strand shown
T11 sequence: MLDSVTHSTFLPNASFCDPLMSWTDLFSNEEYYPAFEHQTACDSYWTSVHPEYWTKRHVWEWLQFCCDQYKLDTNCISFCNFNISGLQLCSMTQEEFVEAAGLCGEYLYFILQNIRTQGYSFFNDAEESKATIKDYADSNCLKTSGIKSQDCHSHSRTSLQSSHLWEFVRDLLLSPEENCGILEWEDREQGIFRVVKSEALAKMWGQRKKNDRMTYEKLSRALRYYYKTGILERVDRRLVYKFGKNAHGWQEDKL
How it was run: as §1

[17] = target: T12, ETV3 (Homo sapiens, UniProt P41162-2 1-143); settings: protein: recombinant; tags: N-terminal GST; dsDNA, one strand shown
T12 sequence: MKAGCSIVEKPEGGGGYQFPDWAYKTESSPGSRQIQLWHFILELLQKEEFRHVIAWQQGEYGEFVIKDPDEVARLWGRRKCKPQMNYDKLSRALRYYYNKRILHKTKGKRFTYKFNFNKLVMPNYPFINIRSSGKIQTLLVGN
How it was run: as §1

[18] = target: ETV6 (Homo sapiens, UniProt P41212 1-452); settings: protein: recombinant; tags: N-terminal GST; dsDNA, one strand shown
How it was run: as §1

Chain of ELF4 (Q99607 whole entry): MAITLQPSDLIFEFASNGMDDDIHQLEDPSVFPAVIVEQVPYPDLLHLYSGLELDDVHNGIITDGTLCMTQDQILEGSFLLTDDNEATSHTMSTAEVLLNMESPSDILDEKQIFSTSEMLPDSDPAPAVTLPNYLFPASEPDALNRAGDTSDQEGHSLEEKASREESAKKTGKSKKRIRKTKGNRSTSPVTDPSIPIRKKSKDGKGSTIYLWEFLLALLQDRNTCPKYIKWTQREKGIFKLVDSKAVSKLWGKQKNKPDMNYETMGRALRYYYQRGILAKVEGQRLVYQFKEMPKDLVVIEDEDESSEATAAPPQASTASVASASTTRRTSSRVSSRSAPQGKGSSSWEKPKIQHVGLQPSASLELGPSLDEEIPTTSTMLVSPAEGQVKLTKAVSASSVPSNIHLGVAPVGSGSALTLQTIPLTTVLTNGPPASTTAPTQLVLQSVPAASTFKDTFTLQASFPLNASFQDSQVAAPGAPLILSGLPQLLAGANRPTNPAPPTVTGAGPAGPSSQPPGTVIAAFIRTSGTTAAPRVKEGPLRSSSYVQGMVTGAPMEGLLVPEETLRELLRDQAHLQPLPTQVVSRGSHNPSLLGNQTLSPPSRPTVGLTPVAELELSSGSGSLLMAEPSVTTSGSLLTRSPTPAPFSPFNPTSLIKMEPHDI
Chain of CRX (O43186 whole entry): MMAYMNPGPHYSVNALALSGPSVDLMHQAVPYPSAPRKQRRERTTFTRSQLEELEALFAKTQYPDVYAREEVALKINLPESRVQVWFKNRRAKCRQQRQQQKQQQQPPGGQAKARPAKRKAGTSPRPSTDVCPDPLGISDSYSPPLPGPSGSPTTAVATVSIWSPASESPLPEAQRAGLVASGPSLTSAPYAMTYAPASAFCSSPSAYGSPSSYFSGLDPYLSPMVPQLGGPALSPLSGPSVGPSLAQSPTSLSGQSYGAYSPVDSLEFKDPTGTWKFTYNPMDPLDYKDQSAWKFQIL
Chain of ETV6 (P41212 whole entry): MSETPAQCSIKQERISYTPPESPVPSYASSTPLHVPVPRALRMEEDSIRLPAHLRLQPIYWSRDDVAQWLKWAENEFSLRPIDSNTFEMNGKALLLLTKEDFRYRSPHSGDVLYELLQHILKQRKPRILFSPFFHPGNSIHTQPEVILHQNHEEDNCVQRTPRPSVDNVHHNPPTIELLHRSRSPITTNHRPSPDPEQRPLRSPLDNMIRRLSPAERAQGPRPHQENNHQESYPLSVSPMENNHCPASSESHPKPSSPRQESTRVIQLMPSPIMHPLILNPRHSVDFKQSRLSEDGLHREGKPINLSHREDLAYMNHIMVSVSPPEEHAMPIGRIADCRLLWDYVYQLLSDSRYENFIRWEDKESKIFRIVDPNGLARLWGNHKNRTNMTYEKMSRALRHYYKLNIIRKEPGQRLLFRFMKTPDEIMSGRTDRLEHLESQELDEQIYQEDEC
Chain of ETV1 (P50549 whole entry): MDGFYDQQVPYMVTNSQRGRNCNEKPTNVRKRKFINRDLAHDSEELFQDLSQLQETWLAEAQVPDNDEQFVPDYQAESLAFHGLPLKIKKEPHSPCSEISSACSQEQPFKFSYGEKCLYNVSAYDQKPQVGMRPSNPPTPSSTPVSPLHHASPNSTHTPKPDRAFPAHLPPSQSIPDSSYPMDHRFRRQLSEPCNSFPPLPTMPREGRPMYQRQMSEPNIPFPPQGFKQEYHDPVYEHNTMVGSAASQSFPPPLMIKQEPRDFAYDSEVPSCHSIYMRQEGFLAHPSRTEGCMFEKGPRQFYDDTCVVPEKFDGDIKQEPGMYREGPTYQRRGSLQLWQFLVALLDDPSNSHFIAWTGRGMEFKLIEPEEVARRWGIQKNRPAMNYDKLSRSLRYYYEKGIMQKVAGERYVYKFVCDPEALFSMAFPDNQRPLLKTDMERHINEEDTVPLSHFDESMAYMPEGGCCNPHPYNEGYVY
Chain of ETV5 (P41161 whole entry): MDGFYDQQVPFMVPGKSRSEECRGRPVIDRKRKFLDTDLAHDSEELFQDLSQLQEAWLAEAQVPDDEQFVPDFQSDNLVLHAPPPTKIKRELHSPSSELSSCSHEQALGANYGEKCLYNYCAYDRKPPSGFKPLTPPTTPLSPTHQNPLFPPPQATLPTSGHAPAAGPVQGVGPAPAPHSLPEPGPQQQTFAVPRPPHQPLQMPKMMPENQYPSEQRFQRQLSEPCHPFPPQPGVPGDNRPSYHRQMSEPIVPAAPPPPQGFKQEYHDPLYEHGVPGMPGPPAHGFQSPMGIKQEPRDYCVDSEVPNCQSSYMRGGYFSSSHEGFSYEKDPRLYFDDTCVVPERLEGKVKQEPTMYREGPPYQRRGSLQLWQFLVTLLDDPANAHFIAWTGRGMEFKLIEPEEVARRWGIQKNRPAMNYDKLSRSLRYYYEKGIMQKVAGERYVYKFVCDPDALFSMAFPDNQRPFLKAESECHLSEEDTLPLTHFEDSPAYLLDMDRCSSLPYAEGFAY
Chain of HSF1 (Q00613 whole entry): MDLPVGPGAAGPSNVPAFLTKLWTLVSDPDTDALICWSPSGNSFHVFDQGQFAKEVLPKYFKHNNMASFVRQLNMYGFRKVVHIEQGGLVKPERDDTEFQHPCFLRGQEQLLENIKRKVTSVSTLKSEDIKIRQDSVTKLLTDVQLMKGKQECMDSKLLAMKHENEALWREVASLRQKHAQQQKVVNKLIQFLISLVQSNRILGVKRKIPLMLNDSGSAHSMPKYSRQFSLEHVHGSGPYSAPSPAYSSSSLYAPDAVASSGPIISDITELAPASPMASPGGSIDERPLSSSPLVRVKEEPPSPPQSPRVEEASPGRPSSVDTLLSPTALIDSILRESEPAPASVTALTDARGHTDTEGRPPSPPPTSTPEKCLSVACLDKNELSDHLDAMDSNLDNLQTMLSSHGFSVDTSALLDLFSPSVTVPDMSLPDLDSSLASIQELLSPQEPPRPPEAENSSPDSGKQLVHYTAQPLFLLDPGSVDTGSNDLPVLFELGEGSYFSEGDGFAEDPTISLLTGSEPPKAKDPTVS

Question: For TATTGA, which binding signal [1] is on record?
Answer: The binding signal was 1.1 fold enrichment (6-mer frequency, TF over GST control).

Question: And the binding signal [2]?
Answer: Its binding signal is 1.1 fold enrichment (6-mer frequency, TF over GST control).

Question: And the binding signal [3]?
Answer: Its binding signal is 1.14 fold enrichment (6-mer frequency, TF over GST control).

Question: What about the binding signal [4] of the same sequence?
Answer: The binding signal was 1.2 fold enrichment (6-mer frequency, TF over GST control).

Question: What about the binding signal [5] of the same sequence?
Answer: Its binding signal is 1.17 fold enrichment (6-mer frequency, TF over GST control).

Question: What about the binding signal [6] of the same sequence?
Answer: The binding signal was 1.17 fold enrichment (6-mer frequency, TF over GST control).

Question: What about the binding signal [7] of the same sequence?
Answer: The binding signal was 1.14 fold enrichment (6-mer frequency, TF over GST control).

Question: What about the binding signal [8] of the same sequence?
Answer: The binding signal was 1.19 fold enrichment (6-mer frequency, TF over GST control).

Question: And the binding signal [9]?
Answer: Its binding signal is 1.29 fold enrichment (6-mer frequency, TF over GST control).

Question: And the binding signal [10]?
Answer: The binding signal was 1.16 fold enrichment (6-mer frequency, TF over GST control).

Question: And the binding signal [11]?
Answer: The binding signal was 1.12 fold enrichment (6-mer frequency, TF over GST control).

Question: And the binding signal [12]?
Answer: Its binding signal is 1.22 fold enrichment (6-mer frequency, TF over GST control).

Question: And the binding signal [13]?
Answer: The binding signal was 1.12 fold enrichment (6-mer frequency, TF over GST control).

Question: And the binding signal [14]?
Answer: Its binding signal is 1.17 fold enrichment (6-mer frequency, TF over GST control).

Question: What about the binding signal [15] of the same sequence?
Answer: Its binding signal is 1.14 fold enrichment (6-mer frequency, TF over GST control).

Question: What about the binding signal [16] of the same sequence?
Answer: Its binding signal is 1.11 fold enrichment (6-mer frequency, TF over GST control).

Question: And the binding signal [17]?
Answer: Its binding signal is 1.19 fold enrichment (6-mer frequency, TF over GST control).

Question: What about the binding signal [18] of the same sequence?
Answer: The binding signal was 1.16 fold enrichment (6-mer frequency, TF over GST control).
